# Measured values from PubChem BioAssay.
# Calls of active or inactive are those of the source.
# Key:
# Albumin (Bos taurus) = Albumin (Bos taurus) (UniProt P02769); test: bovine serum albumin binders on microarray, profiling panel, artefact control for SMM control protein annotation, biochemical, small-molecule microarray, Alexa647 label, 635/667 nm fluorescence (AID 1118); conditions: BSA-A647 binding, fluorescence 635 nm, higher = more signal;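 also: score merges 667 nm emission intensity and signal-to-noise per printed compound spot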
# Sequence of Albumin (Bos taurus) (P02769 whole entry, looked up): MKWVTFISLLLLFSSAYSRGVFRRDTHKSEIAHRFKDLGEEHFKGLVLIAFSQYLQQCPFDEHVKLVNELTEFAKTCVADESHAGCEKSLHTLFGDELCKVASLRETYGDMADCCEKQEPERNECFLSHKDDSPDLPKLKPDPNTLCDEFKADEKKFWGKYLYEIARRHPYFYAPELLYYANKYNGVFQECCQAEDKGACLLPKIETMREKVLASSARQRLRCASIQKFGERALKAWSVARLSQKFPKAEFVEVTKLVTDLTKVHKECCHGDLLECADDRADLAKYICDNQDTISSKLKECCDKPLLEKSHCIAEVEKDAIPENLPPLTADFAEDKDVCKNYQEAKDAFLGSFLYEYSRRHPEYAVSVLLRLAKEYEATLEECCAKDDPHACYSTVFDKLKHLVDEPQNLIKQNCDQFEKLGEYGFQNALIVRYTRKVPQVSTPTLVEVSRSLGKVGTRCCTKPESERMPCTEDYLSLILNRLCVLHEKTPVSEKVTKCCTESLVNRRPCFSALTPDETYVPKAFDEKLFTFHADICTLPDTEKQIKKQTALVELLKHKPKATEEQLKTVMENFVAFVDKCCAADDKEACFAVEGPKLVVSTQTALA
# [1] = small-molecule microarray binders of probe aXIP, primary screen, biochemical, NeuroSMM set, 635/667 nm fluorescence (AID 1119); conditions: higher = more signal, called active from +8 up or from −8 down;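 also: probe is the protein aXip251-270 applied at 1 µg/mL to compound-printed slides; binding of probe to printed compounds measured as 667 nm fluorescence plus signal to noise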
# [2] = small-molecule binders of probe aNOTCH3, primary screen, biochemical, small-molecule microarray, 635/667 nm fluorescence (AID 1120); conditions: higher = more signal;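 also: probe is a biotin-tagged antibody raised against NOTCH3 rather than NOTCH3 protein; score merges spot fluorescence near 667 nm with spot signal to noise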
# [3] = small-molecule binders of probe aNOTCH2, primary screen, biochemical, small-molecule microarray, 635/667 nm fluorescence (AID 1121); conditions: higher = more signal;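 also: score merges feature fluorescence read at 667 nm with its signal to noise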
# [4] = molecular target: Carbonic anhydrase 2 (Homo sapiens) (UniProt P00918); test: CAII small-molecule binders, profiling panel, biochemical, small-molecule microarray, Alexa647-labelled CAII (AID 1122); conditions: CAII-A647 binding fluorescence, higher = more signal
# [5] = COS7 lysate on small-molecule microarray, probe aHis, 635 nm (AID 1123); conditions: COS7 cell lysate, fluorescence, higher = more signal;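 also: z-score combines 667nm fluorescence intensity with signal-to-noise per printed compound spot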
# [6] = compound binding in COS7 lysate, probe aLAP1, primary screen, cell lysate, small-molecule microarray (AID 1124); conditions: probe aLAP1, fluorescence, higher = more signal;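 also: lysate comes from COS7 cells expressing LAP1 and is applied at 0.3 µg/mL; score merges spot fluorescence near 667 nm with signal-to-noise over triplicate slides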
# Sam68 (KHDRBS1) = test: Sam68 small-molecule binders, primary screen, biochemical, small-molecule microarray, 635 nm fluorescence (AID 1125); conditions: small-molecule microarray binding, higher = more signal;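 also: score merges 667 nm channel intensity with signal to noise over triplicate slides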
# [7] = system: Chordin-like protein 2 (CHRDL2); test: CHRDL2 small-molecule binders, primary screen, biochemical, small-molecule microarray, 635 nm fluorescence (AID 1126); conditions: small-molecule microarray binding, fluorescence 635 nm; higher = more signal;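 also: printed compound slides probed with Chrdl2 protein at 4 µg/mL for 1 h at 4 C; score merges 667 nm emission intensity with signal to noise over three replicate slides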
# [8] = molecular target: Concanavalin-A (Canavalia ensiformis) (UniProt P02866); test: ConA small-molecule binders, primary screen, artefact control for SMM control protein annotation, biochemical, small-molecule microarray, Alexa647 label, 635 nm (AID 1127); conditions: ConA-A647 binding fluorescence, higher = more signal;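 also: z combines 667 nm emission intensity with signal-to-noise across three replicate slides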
# Sequence of Concanavalin-A (Canavalia ensiformis) (P02866 whole entry, looked up): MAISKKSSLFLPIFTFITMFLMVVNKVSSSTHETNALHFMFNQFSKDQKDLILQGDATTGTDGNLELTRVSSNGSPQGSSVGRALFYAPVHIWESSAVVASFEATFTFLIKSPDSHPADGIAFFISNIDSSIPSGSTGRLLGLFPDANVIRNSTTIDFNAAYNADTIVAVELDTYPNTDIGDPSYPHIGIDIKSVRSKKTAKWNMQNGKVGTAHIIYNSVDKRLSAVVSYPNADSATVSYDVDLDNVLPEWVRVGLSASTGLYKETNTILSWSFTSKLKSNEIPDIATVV
# [9] = anti-His antibody binders, primary screen, artefact control for SMM control protein annotation, biochemical, small-molecule microarray, 635 nm fluorescence (AID 1128); conditions: anti-His Alexa647 antibody binding, higher = more signal;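 also: score merges feature fluorescence with signal-to-noise for each printed compound spot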
# [10] = system: Human papillomavirus type 1a E7 protein (residues 1-88); test: HPV1a E7 small-molecule binders, primary screen, biochemical, small-molecule microarray, residues 1-88, 635 nm (AID 1129); conditions: small-molecule microarray binding, fluorescence 635 nm; higher = more signal
# [11] = molecular target: Focal adhesion kinase 1 (Homo sapiens) (UniProt Q05397); test: small-molecule microarray binders of FAK, primary screen, biochemical, 635/667 nm fluorescence, BSA, DTT (AID 1130); conditions: PTK2 binding, 635 nm fluorescence, higher = more signal;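 also: composite of spot emission at 667 nm and signal to noise over triplicate slides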
# Sequence of Focal adhesion kinase 1 (Homo sapiens) (Q05397 whole entry, looked up): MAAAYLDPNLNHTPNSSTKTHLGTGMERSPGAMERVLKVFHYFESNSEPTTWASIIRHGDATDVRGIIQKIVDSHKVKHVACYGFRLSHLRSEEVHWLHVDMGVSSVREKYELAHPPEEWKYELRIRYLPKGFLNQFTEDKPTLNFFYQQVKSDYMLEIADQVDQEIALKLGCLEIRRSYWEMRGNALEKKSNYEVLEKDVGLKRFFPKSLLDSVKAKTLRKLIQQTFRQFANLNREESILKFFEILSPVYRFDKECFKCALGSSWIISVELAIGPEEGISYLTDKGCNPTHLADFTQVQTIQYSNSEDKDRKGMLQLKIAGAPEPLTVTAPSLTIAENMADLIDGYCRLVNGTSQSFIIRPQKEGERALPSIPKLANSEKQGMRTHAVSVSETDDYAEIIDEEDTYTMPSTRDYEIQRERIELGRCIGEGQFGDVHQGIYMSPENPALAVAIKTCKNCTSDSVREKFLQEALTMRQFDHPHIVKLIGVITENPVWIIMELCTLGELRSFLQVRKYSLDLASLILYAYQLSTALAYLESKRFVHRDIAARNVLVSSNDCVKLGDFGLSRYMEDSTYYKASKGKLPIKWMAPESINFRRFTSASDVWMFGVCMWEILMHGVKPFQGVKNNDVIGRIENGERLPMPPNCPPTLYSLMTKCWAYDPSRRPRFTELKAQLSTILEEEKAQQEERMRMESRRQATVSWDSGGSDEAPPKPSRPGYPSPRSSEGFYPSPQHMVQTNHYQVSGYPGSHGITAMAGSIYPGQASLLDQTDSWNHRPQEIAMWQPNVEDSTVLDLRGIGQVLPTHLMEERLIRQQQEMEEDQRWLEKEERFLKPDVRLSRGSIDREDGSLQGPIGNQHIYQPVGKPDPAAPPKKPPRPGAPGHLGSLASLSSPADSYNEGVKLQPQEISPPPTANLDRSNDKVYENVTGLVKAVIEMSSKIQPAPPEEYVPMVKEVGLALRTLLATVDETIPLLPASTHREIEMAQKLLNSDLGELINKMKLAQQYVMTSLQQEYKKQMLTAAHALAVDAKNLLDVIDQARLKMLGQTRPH
# [12] = system: Fibrinogen (Alexa647-labelled); test: fibrinogen binders on compound microarrays, profiling panel, artefact control for SMM control-protein annotation, biochemical, small-molecule microarray, 635/667 nm fluorescence (AID 1131); conditions: fibrinogen-A647 binding fluorescence, higher = more signal;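 also: z-score merges 667 nm fluorescence with per-spot signal-to-noise over triplicate slides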
# [13] = molecular target: Follistatin (Homo sapiens) (UniProt P19883); test: follistatin binders on small-molecule microarrays, primary screen, biochemical, small-molecule microarray, 635/667 nm fluorescence (AID 1132); conditions: FST binding, 635 nm fluorescence, higher = more signal
# Sequence of Follistatin (Homo sapiens) (P19883 whole entry, looked up): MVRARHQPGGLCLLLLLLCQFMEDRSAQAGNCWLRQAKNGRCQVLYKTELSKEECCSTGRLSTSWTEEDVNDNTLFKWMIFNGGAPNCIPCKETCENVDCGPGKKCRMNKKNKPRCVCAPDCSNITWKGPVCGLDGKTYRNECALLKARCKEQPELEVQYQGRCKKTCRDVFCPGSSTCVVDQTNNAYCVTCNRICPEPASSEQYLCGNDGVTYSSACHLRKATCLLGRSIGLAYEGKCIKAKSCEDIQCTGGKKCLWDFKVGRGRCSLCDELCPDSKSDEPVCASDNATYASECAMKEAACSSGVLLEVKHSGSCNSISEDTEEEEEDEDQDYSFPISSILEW
# [14] = molecular target: Fibroblast growth factor 2 (Homo sapiens) (UniProt P09038); test: FGF2 binders on small-molecule microarrays, primary screen, biochemical, small-molecule microarray, 635/667 nm fluorescence (AID 1133); conditions: small-molecule microarray binding, FGF2, fluorescence 635/667; higher = more signal
# Sequence of Fibroblast growth factor 2 (Homo sapiens) (P09038 whole entry, looked up): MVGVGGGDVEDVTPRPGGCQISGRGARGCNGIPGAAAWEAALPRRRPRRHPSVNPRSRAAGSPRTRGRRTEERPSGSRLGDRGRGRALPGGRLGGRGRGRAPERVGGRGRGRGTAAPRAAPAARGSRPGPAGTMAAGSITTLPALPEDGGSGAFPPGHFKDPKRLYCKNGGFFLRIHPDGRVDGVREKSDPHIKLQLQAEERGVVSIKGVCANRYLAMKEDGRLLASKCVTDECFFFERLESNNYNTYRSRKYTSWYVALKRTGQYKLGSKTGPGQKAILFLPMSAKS
# [15] = mitochondrial membrane potential change in A549 cells, profiling panel, cell-based, JC-1 fluorescence, basal, 24 h, 100 nL (AID 1138); conditions: higher = more signal;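 also: A549 lung adenocarcinoma cells under basal conditions with no added stimulus; test concentration not given here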
# Lefty1 = Lefty1 binders on small-molecule microarrays, primary screen, biochemical, small-molecule microarray, 635/667 nm fluorescence (AID 1139); conditions: small-molecule microarray binding, fluorescence 635/667; higher = more signal
# [16] = system: wheat germ agglutinin (Triticum aestivum), Alexa647-labelled; test: wheat germ agglutinin binders on compound microarrays, profiling panel, artefact control for SMM control-protein annotation, biochemical, small-molecule microarray, 635/667 nm fluorescence (AID 1140); conditions: WGA-A647 binding, 635 nm fluorescence, higher = more signal;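 also: score merges 667 nm feature emission with signal to noise over triplicate slides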
# [17] = molecular target: Luciferin 4-monooxygenase (Photinus pyralis) (UniProt P08659); test: firefly luciferase enzyme inhibitors, primary screen, biochemical, luminescence, purified enzyme, 2006 set (AID 1141); conditions: SteadyGlo luminescence, 30 min, higher = more signal, called active from +8 up or from −8 down;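 also: cell-free assay with purified firefly luciferase at 100 ng per well in PBS; test concentration not given here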
# Sequence of Luciferin 4-monooxygenase (Photinus pyralis) (P08659 whole entry, looked up): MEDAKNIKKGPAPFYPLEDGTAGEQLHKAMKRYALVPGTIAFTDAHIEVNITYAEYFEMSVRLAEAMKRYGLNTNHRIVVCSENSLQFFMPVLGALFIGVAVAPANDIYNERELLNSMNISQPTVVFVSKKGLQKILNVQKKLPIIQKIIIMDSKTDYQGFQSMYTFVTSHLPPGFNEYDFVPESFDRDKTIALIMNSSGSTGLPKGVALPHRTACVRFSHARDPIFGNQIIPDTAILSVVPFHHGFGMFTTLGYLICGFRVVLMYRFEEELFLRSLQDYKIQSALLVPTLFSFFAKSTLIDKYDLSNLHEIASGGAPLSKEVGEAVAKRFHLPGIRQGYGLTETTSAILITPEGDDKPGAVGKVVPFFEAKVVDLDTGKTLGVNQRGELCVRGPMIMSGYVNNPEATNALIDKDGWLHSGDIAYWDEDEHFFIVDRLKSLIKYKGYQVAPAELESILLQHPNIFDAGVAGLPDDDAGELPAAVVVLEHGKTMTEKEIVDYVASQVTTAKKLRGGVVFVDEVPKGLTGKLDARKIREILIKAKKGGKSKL
SMILES,composite z-score (Albumin (Bos taurus)),composite Z-score [1],composite z-score [2],composite z-score [3],composite z-score [4],composite z-score [5],composite z-score [6],composite z-score (Sam68 (KHDRBS1)),composite z-score [7],composite z-score [8],composite z-score [9],composite z-score [10],composite z-score [11],composite z-score [12],composite z-score [13],composite z-score [14],z-score [15],composite z-score (Lefty1),composite z-score [16],z-score [17]
CC(C)CON=C1C[C@@H](O)[C@@H](O)[C@@H]2[C@@H]3C(=O)N(C(C)(C)C)C(=O)[C@@H]3CC[C@@H]12,-0.708,0.11 (inactive),-0.157,-0.14,-0.488,-0.75,-0.0854,0.845,1.5,-1.21,-0.587,-0.537,-0.577,-0.766,1.39,1.46,-0.832,1.51,-0.804,0.444 (inactive)
CC1(C)O[C@H]2O[C@H]([C@H](O)CON=C3[C@H]4CCn5c(=O)n(-c6ccccc6)c(=O)n5[C@H]4[C@H](O)[C@@H]4O[C@H]34)[C@H](O)[C@H]2O1,0.661,-0.171 (inactive),-0.342,-0.105,-0.195,-0.337,-0.0336,-0.773,0.19,0.444,0.455,-0.282,-0.282,0.0946,0.154,0.947,-0.994,0.222,0.0136,0.0158 (inactive)
CCOC(=O)CCN1C(=O)[C@H]2[C@H]3[C@H](O)[C@H](O)CC(=NNC(=O)OCc4ccccc4)[C@H]3CC[C@H]2C1=O,-0.914,0.734 (inactive),0.232,-0.0309,-0.67,-1.26,-0.0688,-1.01,1.4,-0.636,-0.954,-0.746,-0.355,-0.714,0.44,0.386,-0.674,0.742,-0.547,0.292 (inactive)
COC(=O)[C@H](C)NC(=O)CCC1CC(OC(=O)NCCc2ccc(F)cc2)CC2(CCCC(COC(=O)NCc3ccccc3)O2)O1 (stereo not given in full),0.431,0.0852 (inactive),-0.0511,-0.208,0.266,0.253,-0.0955,1.31,0.774,0.619,0.36,0.775,0.0965,0.911,0.913,1.13,0.708,0.875,0.0915,0.835 (inactive)
CC(C)=CCCC(C)=CCON=C1C[C@@H](O)[C@@H](O)[C@@H]2[C@@H]3C(=O)N([C@@H](C)c4ccccc4)C(=O)[C@@H]3CC[C@@H]12,0.0686,-0.283 (inactive),-0.0311,-0.0194,0.043,0.157,0.0404,0.121,1.04,0.6,0.509,0.499,0.276,0.297,0.462,0.58,-0.569,0.6,0.0833,0.391 (inactive)
CC(CCN1CCc2nc(-c3ccccc3)c(-c3ccccc3)cc2C1)=NO[C@H](C)c1cn([C@H](CO)Cc2ccccc2)nn1,0.901,-0.248 (inactive),-0.155,-0.161,0.367,0.585,0.0245,-0.29,0.26,0.158,0.955,0.137,0.0132,0.689,0.677,0.882,2.22,0.313,0.158,-0.595 (inactive)
CCOC(=O)[C@H](Cc1ccccc1)NC(=O)CCC1CC(OC(=O)NCc2ccc3c(c2)OCO3)CC2(CCCC(COC(=O)NCCCN3CCCC3=O)O2)O1 (stereo not given in full),0.613,0.581 (inactive),-0.0204,-0.179,0.454,1.27,0.334,1.32,0.329,1.1,0.556,0.959,0.28,0.87,0.72,0.537,0.232,0.428,0.305,1.12 (inactive)
CCOC(=O)CCN1C(=O)[C@H]2[C@H]3[C@H](O)[C@H](O)CC(=O)[C@@H]3CC[C@H]2C1=O,0.206,-0.778 (inactive),-0.0448,-0.12,0.494,0.696,-0.732,0.81,0.514,0.729,0.591,0.843,-0.0508,0.532,0.64,1.28,-0.466,1.38,0.157,0.426 (inactive)
CC(CCC(=O)OC[C@H]1O[C@H](C#Cc2ccccc2)C=C[C@@H]1Oc1ccc(C)cc1)=NOC[C@@H](C)[C@H](OCc1ccccc1)C(C)C,-0.607,0.35 (inactive),-0.325,-0.226,-0.0949,1.47,-0.427,-1.2,-0.606,-1.14,0.0009,-0.849,-0.502,-1.36,-0.554,-0.625,-0.197,-0.295,-0.726,1.03 (inactive)
CC(C)C(=O)N[C@H]1CCCN1C(=O)C=Cc1ccccc1,0.564,-0.087 (inactive),0.276,0.0062,0.267,0.253,0.0905,0.752,0.242,0.163,0.508,0.899,0.225,-0.198,0.438,0.54,-0.509,1.13,-0.441,-0.0726 (inactive)
